Compound activity as filed in PubChem BioAssay.
IDE exosite FP – displaces the probe from the exo-site of human IDE | purified IDE, FL-6b probe fluorescence polarization; active compounds read low | z-score at 20 µM | 17,000 tested, 6.3% active | AID 1259349;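 active means z-score of -3 or lower, meaning strong loss of probe binding signal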;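 further: His-tagged human IDE residues 42-1019 made in E. coli with 30 nM FL-6b probe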
A number is an active result; 0 = inactive; ! = repeats disagree. Many of the other results were omitted from the sample, so hits are more common in it than they were.

SMILES	IDE exosite FP
CCC(=O)N1CC2(CCN(C(=O)Nc3ccccc3F)CC2)c2c([nH]c3cc(OC)ccc23)[C@@H]1CO	0
COc1cccc(NC(=O)N[C@@H]2CC[C@@H](CC(=O)N3CCN(C)CC3)O[C@@H]2CO)c1	0
O=C(c1ccc(F)cc1)N1CCCCN2[C@H](CO)[C@H](c3ccc(/C=C/c4ccccc4)cc3)[C@@H]2C1	0
CCCC#Cc1ccc([C@H]2[C@@H](CO)N3C(=O)CN(C(=O)Nc4ccccc4)C[C@H]23)cc1	0
OC[C@H]1[C@H](c2ccc(-c3cccnc3)cc2)[C@@H]2CN(CC3CC3)CCCCN12	0
C/C=C/c1ccc([C@H]2[C@H](CO)N3C(=O)CN(C(=O)NC4CCCCC4)C[C@@H]23)cc1	0
COc1ccc2c3c([nH]c2c1)[C@@H](CO)N(C(=O)c1ccc(F)cc1)CC31CCN(Cc2cccnc2)CC1	0
O=C(Cc1ccccn1)N1CC(=O)N2[C@H](C1)[C@H](c1ccc(C#CCC3CCCC3)cc1)[C@@H]2CO	0
CNC[C@H]1OCCCC[C@H](C)Oc2ccc(NS(=O)(=O)c3ccc(F)cc3)cc2C(=O)N([C@@H](C)CO)C[C@H]1C	0
O=C(c1ccccc1)N1CC(=O)N2[C@H](CO)[C@@H](c3ccc(C#Cc4ccccc4)cc3)[C@@H]2C1	0
O=S(=O)(c1ccc(F)cc1)N1CCCCN2[C@H](C1)[C@H](c1ccc(-c3ccccc3)cc1)[C@@H]2CO	0
C[C@H]1CN([C@@H](C)CO)C(=O)c2ccccc2-c2ccccc2CO[C@@H]1CN(C)C(=O)CCC(F)(F)F	0
CO[C@@H]1CN(C)C(=O)c2cc(NS(=O)(=O)c3ccccc3C)ccc2OC[C@@H](C)N(S(=O)(=O)c2ccccc2)C[C@H]1C	0
C[C@@H](NC(=O)C[C@@H]1CC[C@H]2[C@@H](COC[C@@H](O)CN2C(=O)Nc2cccc(Cl)c2)O1)c1ccccc1	0
C/C=C/c1ccc([C@@H]2[C@@H](CO)N3C(=O)CN(C(=O)NC4CCCC4)C[C@@H]23)cc1	-3.2
OC[C@@H]1[C@@H](c2ccc(-c3cccnc3)cc2)[C@H]2CN(CC3CC3)CCCCN12	0
OC[C@H]1[C@H](c2ccc(C#Cc3ccccc3F)cc2)[C@H]2CN(CC3CCOCC3)CCCCN21	0
O=C(c1ccncc1)N1CC(=O)N2[C@H](CO)[C@@H](c3ccc(-c4cccnc4)cc3)[C@@H]2C1	0
O=C(CN1CCOCC1)N1CCCCN2[C@@H](CO)[C@@H](c3ccc(/C=C/c4ccccc4)cc3)[C@@H]2C1	-10
OC[C@@H]1[C@@H](c2ccc(C#Cc3ccccc3)cc2)[C@@H]2CN(CC3CCOCC3)CCCCN12	0
O=C(NC1CCCC1)N1CCCCN2[C@H](CO)[C@@H](c3ccc(-c4cccnc4)cc3)[C@H]2C1	0
CCCN1C[C@H](C)[C@@H](OC)CN(C)C(=O)c2cc(NC(=O)Nc3cccc(F)c3)ccc2OC[C@H]1C	0
C/C=C/c1ccc([C@@H]2[C@@H](CO)N3CCCCN(S(=O)(=O)c4cccs4)C[C@@H]23)cc1	0
O=C(CN1CCOCC1)N1CCCCN2[C@H](CO)[C@@H](c3ccc(-c4ccccc4)cc3)[C@@H]2C1	0
N#C[C@@H]1[C@H](c2ccccc2-c2ccccc2F)[C@H](CO)N1C(=O)c1cccc(F)c1	0
SMILES	IDE exosite FP
CC(C)NC(=O)N1CCCCN2[C@H](C1)[C@@H](c1ccc(C#C[C@H](C)O)cc1)[C@@H]2CO	0
CN(C)C(=O)c1ccc(-c2ccc([C@H]3[C@H]4CN(C(=O)C5CCCCC5)CC(=O)N4[C@H]3CO)cc2)cc1	0
CC(=O)NC[C@@H]1[C@H](c2ccccc2)[C@H](CO)N1C(=O)Cc1cccnc1	0
COc1cc(CN2CC3(CCN(S(=O)(=O)c4cn(C)cn4)CC3)c3c(n(C)c4cc(OC)ccc34)[C@@H]2CO)cc(OC)c1	0
CO[C@H]1CN(C)C(=O)c2cc(NC(=O)Cc3ccccc3)ccc2OC[C@H](C)N(C(=O)c2ccccc2F)C[C@H]1C	0
Cc1ccc(-c2ccc([C@@H]3[C@H]4CN(C(=O)Nc5ccccc5)CCCCN4[C@H]3CO)cc2)cc1	0
O=C(Cc1ccccn1)N1CC(=O)N2[C@@H](CO)[C@H](c3ccc(C#CC4CCCCC4)cc3)[C@@H]2C1	0
COc1ccccc1CNC(=O)C[C@@H]1C=C[C@H](NC(=O)CC2CC2)[C@@H](CO)O1	0
O=C(C1CCOCC1)N1CC(=O)N2[C@H](CO)[C@@H](c3ccc(C#Cc4cccc(F)c4)cc3)[C@@H]2C1	-10.3
O=C(Nc1cccc(Cl)c1)N[C@@H]1CC[C@H](CCn2cc(Cc3ccccc3)nn2)O[C@@H]1CO	0
CS(=O)(=O)N1CC(=O)N2[C@H](CO)[C@H](c3ccc(C#CCc4ccccc4)cc3)[C@@H]2C1	0
CN1C(=O)c2cc(NS(C)(=O)=O)ccc2OC[C@H]2O[C@H](CC(=O)N3CCOCC3)CC[C@@H]21	-14
CN(C)C(=O)c1cccc(-c2ccccc2[C@H]2[C@@H](C#N)N(C(=O)C3CC3)[C@H]2CO)c1	0
CCS(=O)(=O)N1CC2(CN(C(=O)NC(C)C)[C@H](CO)c3c2c2ccc(OC)cc2n3C)C1	0
O=C(CN1CCOCC1)N1CCCCN2[C@H](CO)[C@H](c3ccc(/C=C/c4ccccc4)cc3)[C@@H]2C1	-9.28
N#C[C@@H]1[C@@H](c2ccccc2C2=CCCCC2)[C@@H](CO)N1S(=O)(=O)c1ccccc1	0
O=C(c1ccccc1)N1CC(=O)N2[C@H](C1)[C@H](c1ccc(C#Cc3ccccc3)cc1)[C@@H]2CO	-4.3
OC[C@@H]1[C@H](c2ccc(-c3cccnc3)cc2)[C@H]2CN(CC3CC3)CCCCN12	0
CC(C)NC(=O)N1CCCCN2[C@@H](CO)[C@H](c3ccc(C#Cc4ccccc4)cc3)[C@@H]2C1	-11.1
COc1cccc(-c2ccc([C@@H]3[C@@H](CO)N4C(=O)CN(C(=O)c5ccncc5)C[C@H]34)cc2)c1	0
CCC(=O)N1[C@@H](CO)[C@@H](c2ccccc2)C12CN(C(=O)c1ccncc1)C2	0
O=C(Nc1ccccc1)N1CCCCN2[C@@H](CO)[C@H](c3ccc(C#CC4CC4)cc3)[C@@H]2C1	0
C[C@H](CO)N1C[C@H](C)[C@@H](CN(C)S(=O)(=O)c2cn(C)cn2)OCc2ccccc2-c2ccccc2C1=O	0
N#Cc1cccc(-c2ccc(C3[C@H]4CNC[C@@H]3N4C(=O)Nc3ccc(Cl)cc3)cc2)c1 (stereo partly drawn)	0
O=S(=O)(c1ccc(F)cc1)N1CCCCN2[C@H](CO)[C@H](c3ccc(-c4ccccc4)cc3)[C@@H]2C1	0
SMILES	IDE exosite FP
O=C(CN1CCOCC1)N1CCCCN2[C@@H](CO)[C@@H](c3ccc(C#Cc4ccccc4)cc3)[C@@H]2C1	-5.5
COc1ccccc1NC(=O)C[C@H]1CC[C@H]2[C@@H](COc3ccc(NS(C)(=O)=O)cc3C(=O)N2C)O1	-6.1
O=C(c1ccc(F)cc1)N1CC(=O)N2[C@H](CO)[C@@H](c3ccc(C#CC4CC4)cc3)[C@@H]2C1	0
N#C[C@@H]1[C@H](c2ccc(C#Cc3ccccc3F)cc2)[C@H](CO)N1C(=O)C1CC1	0
COc1ccccc1C#Cc1ccc([C@@H]2[C@H](C#N)N(C(=O)C3CC3)[C@H]2CO)cc1	-9.27
O=C(Nc1cc(F)ccc1F)N1CCCCN2[C@@H](CO)[C@H](c3ccc(-c4cccnc4)cc3)[C@@H]2C1	0
COc1cccc(-c2ccc([C@H]3[C@@H](CO)N4C(=O)CN(C(=O)c5ccncc5)C[C@@H]34)cc2)c1	-8.55
COc1cc(CN2[C@@H]3CNC[C@H]2C3c2ccc(-c3cccc(C)c3)cc2)cc(OC)c1 (stereo partly drawn)	-7.18
